Results reported in PubChem BioAssay (NCATS).
Inconclusive results are not listed. Active and inactive are the calls of the source. Calls follow the shape of the dose curve; as a rule, active = well fitted cell-killing curve with a large enough effect; inconclusive = small, poorly fitted or top-dose-only effect, or effect the other way; inactive = no such curve, though single readings can be large or run the other way.

Key:
[1] = Quantitative High-Throughput drug screen in 47 multiple myeloma cell lines against the NCATS MIPE library collection: MM1S_ATCC cell viability assay (AID 1918980); also: nearly all actives have a fitted effect of over 45% in size; also: potency is read from the fitted curve at half-maximal effect
Method in brief: (§1)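 Cells were exposed to library compounds for 48 hours, after which ATP was measured by CellTiter-Glo. Signal was taken as median relative luminescence units.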

[2] = Quantitative High-Throughput drug screen in 47 multiple myeloma cell lines against the NCATS MIPE library collection: MM1R_ATCC cell viability assay (AID 1918981); also: nearly all actives have a fitted effect of over 35% in size; also: potency is read from the fitted curve at half-maximal effect
Method in brief: as §1

[3] = Quantitative High-Throughput drug screen in 47 multiple myeloma cell lines against the NCATS MIPE library collection: KMS28PE_JCRB cell viability assay (AID 1918983); also: potency is read from the fitted curve at half-maximal effect; nearly all actives have a fitted effect of over 35% in size
Method in brief: as §1

[4] = Quantitative High-Throughput drug screen in 47 multiple myeloma cell lines against the NCATS MIPE library collection: OCIMY7_PLB cell viability assay (AID 1918987); conditions: OCI-MY7 myeloma viability, CellTiter-Glo ATP, 48 h; viability (% of DMSO): at 45.8 µM (top of the series); also: nearly all actives have a fitted effect of over 65% in size; also: potency is read from the fitted curve at half-maximal effect
Method in brief: as §1

[5] = Quantitative High-Throughput drug screen in 47 multiple myeloma cell lines against the NCATS MIPE library collection: OCIMY5_PLB cell viability assay (AID 1918988); also: potency is read from the fitted curve at half-maximal effect; nearly all actives have a fitted effect of over 65% in size
Method in brief: as §1

[6] = Quantitative High-Throughput drug screen in 47 multiple myeloma cell lines against the NCATS MIPE library collection: U266_ATCC cell viability assay (AID 1919864); also: nearly all actives have a fitted effect of over 35% in size; also: potency is read from the fitted curve at half-maximal effect
Method in brief: as §1

[7] = Quantitative High-Throughput drug screen in 47 multiple myeloma cell lines against the NCATS MIPE library collection: XG6_PLB cell viability assay (AID 1919865); also: nearly all actives have a fitted effect of over 40% in size; also: potency is read from the fitted curve at half-maximal effect
Method in brief: as §1

[8] = Quantitative High-Throughput drug screen in 47 multiple myeloma cell lines against the NCATS MIPE library collection: XG1_PLB cell viability assay (AID 1919866); also: nearly all actives have a fitted effect of over 35% in size; also: potency is read from the fitted curve at half-maximal effect
Method in brief: as §1

[9] = Quantitative High-Throughput drug screen in 47 multiple myeloma cell lines against the NCATS MIPE library collection: VP6_DJ cell viability assay (AID 1919867); also: nearly all actives have a fitted effect of over 40% in size; also: potency is read from the fitted curve at half-maximal effect
Method in brief: as §1

[10] = Quantitative High-Throughput drug screen in 47 multiple myeloma cell lines against the NCATS MIPE library collection: PE2_PLB cell viability assay (AID 1919869); also: nearly all actives have a fitted effect of over 35% in size; also: potency is read from the fitted curve at half-maximal effect
Method in brief: as §1

[11] = Quantitative High-Throughput drug screen in 47 multiple myeloma cell lines against the NCATS MIPE library collection: PCM6_Riken cell viability assay (AID 1919870); also: nearly all actives have a fitted effect of over 30% in size; also: potency is read from the fitted curve at half-maximal effect
Method in brief: as §1

[12] = Quantitative High-Throughput drug screen in 47 multiple myeloma cell lines against the NCATS MIPE library collection: RPMI8226_ATCC cell viability assay (AID 1919871); also: nearly all actives have a fitted effect of over 30% in size; also: potency is read from the fitted curve at half-maximal effect
Method in brief: as §1

[13] = Quantitative High-Throughput drug screen in 47 multiple myeloma cell lines against the NCATS MIPE library collection: LP1_DSMZ cell viability assay (AID 1918982); also: nearly all actives have a fitted effect of over 35% in size
Method in brief: as §1

[14] = Quantitative High-Throughput drug screen in 47 multiple myeloma cell lines against the NCATS MIPE library collection: L363_DSMZ cell viability assay (AID 1918984); also: nearly all actives have a fitted effect of over 40% in size; also: potency is read from the fitted curve at half-maximal effect
Method in brief: as §1

[15] = Quantitative High-Throughput drug screen in 47 multiple myeloma cell lines against the NCATS MIPE library collection: OPM1_PLB cell viability assay (AID 1918989); also: nearly all actives have a fitted effect of over 40% in size; also: potency is read from the fitted curve at half-maximal effect
Method in brief: as §1

[16] = Quantitative High-Throughput drug screen in 47 multiple myeloma cell lines against the NCATS MIPE library collection: KMS34_JCRB cell viability assay (AID 1918985); also: nearly all actives have a fitted effect of over 40% in size; also: potency is read from the fitted curve at half-maximal effect
Method in brief: as §1

[17] = Quantitative High-Throughput drug screen in 47 multiple myeloma cell lines against the NCATS MIPE library collection: UTMC2_PLB cell viability assay (AID 1919868); conditions: CellTiter-Glo ATP luminescence, 48 h; viability (% of DMSO control): at 45.8 µM (top of the series); also: nearly all actives have a fitted effect of over 55% in size; also: potency is read from the fitted curve at half-maximal effect
Method in brief: as §1

[18] = Quantitative High-Throughput drug screen in 47 multiple myeloma cell lines against the NCATS MIPE library collection: OPM2_DSMZ cell viability assay (AID 1919872); also: nearly all actives have a fitted effect of over 30% in size; also: potency is read from the fitted curve at half-maximal effect
Method in brief: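 CellTiter-Glo luminescence (ATP) after 48 h compound exposure, 37C/5% CO2; 500 cells/well; MIPE 4.0 approved/investigational drugs pinned in; DMSO = 100%, media only = 0% viability.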

[19] = Quantitative High-Throughput drug screen in 47 multiple myeloma cell lines against the NCATS MIPE library collection: SKMM1_PLB cell viability assay (AID 1919863); conditions: SKMM1 myeloma viability, CellTiter-Glo ATP, 48 h; viability: active compounds read low; also: nearly all actives have a fitted effect of over 35% in size; also: potency is read from the fitted curve at half-maximal effect
Method in brief: as §1

N#Cc1c(C2CCNCC2)cc(-c2c(O)cccc2OCC2CC2)nc1N
active: Potency [1] 16.6 µM | Potency [2] 20.9 µM | Potency [3] 26.4 µM | Potency [4] 2.35 µM | Potency [5] 14.8 µM | Potency [6] 13.2 µM | Potency [7] 1.05 µM | Potency [8] 4.18 µM | Potency [9] 18.7 µM | Potency [10] 18.7 µM | Potency [11] 8.33 µM | Potency [12] 20.9 µM

CC(C=CC=C(C)C=CC1=C(C)CCCC1(C)C)=CC=CC=C(C)C=CC=C(C)C=CC1=C(C)CCCC1(C)C
active: Potency [1] 5.9 µM | Potency [2] 16.6 µM | Potency [14] 16.6 µM | Potency [4] 2.09 µM | Potency [5] 9.35 µM | Potency [6] 16.6 µM | Potency [7] 5.26 µM | Potency [8] 16.6 µM | Potency [9] 23.5 µM | Potency [11] 23.5 µM
inactive: Potency [13] | Potency [15]

CNC(=O)c1cccc(-c2ccc3c(N4CCOC[C@H]4C)nc(N4CCOC[C@H]4C)nc3n2)c1
active: Potency [1] 0.0833 µM | Potency [2] 0.0662 µM | Potency [3] 0.0187 µM | Potency [14] 0.0118 µM | Potency [16] 0.059 µM | viability (% of DMSO) [4] 66.1% | Potency [5] 5.9 µM | Potency [15] 0.105 µM | Potency [7] 0.0833 µM | Potency [8] 0.0118 µM | Potency [9] 0.0132 µM | Potency [17] 0.059 µM | Potency [10] 0.0833 µM | Potency [11] 0.118 µM | Potency [12] 0.0209 µM | Potency [18] 0.105 µM

CCN(CC)CCCCNc1ncc2c(n1)N(C)C(=O)N(c1c(Cl)c(OC)cc(OC)c1Cl)C2
active: Potency [1] 4.69 µM | Potency [2] 16.6 µM | Potency [3] 10.5 µM | Potency [5] 14.8 µM | Potency [15] 0.833 µM | Potency [19] 14.8 µM | Potency [6] 18.7 µM | Potency [7] 23.5 µM | Potency [8] 13.2 µM | Potency [11] 16.6 µM | Potency [12] 14.8 µM
inactive: Potency [14] | Potency [17]

CN1CCCN(C(=O)c2cccc(-c3ccc(C=C4C(=O)Nc5ccc(Cl)cc54)o3)c2)CC1
active: Potency [1] 14.8 µM | Potency [2] 5.9 µM | Potency [14] 6.62 µM | Potency [16] 16.6 µM | Potency [4] 10.5 µM | Potency [5] 9.35 µM | Potency [15] 23.5 µM | Potency [19] 14.8 µM | Potency [7] 7.43 µM | Potency [8] 11.8 µM | Potency [9] 18.7 µM | Potency [17] 0.935 µM | Potency [10] 23.5 µM | Potency [11] 9.35 µM | Potency [12] 23.5 µM | Potency [18] 23.5 µM

Cc1noc(-c2ccc(CSCCC(=O)O)cc2)c1NC(=O)OC(C)c1ccccc1Cl (centres undefined)
inactive: Potency [1] | Potency [2] | Potency [13] | Potency [16] | Potency [15] | viability [19] 124% | Potency [6] | Potency [7] | Potency [8] | Potency [9] | Potency [17] | Potency [10] | Potency [11] | Potency [12] | Potency [18]
